This is a sample that favours compounds with a hit; in the whole collection about 32% have one here.
CYP2C9 inhib – blockers of cytochrome P450 2C9 activity – biochemical, luminescence, ADME assay, primary screen | inhibition, % at 5 µM | P11712 | AID 777, 2007 | CYP2C9 Supersomes, luciferin-H conversion | 96,000 compounds, 20% hits;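 active = blocking of liver enzyme CYP2C9 beyond about 50% at 5 µM, limit read from the data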
PostGolgi yeast – phenotypic screen on post-Golgi transport, primary screen; 98,000 compounds, 0.9% hits; inhibition, % at 10 µM; post-Golgi transport phenotypic cell assay;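 also: yeast cells grown in 1536-well plates; yeast grown about 18 h at 30C before absorbance read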
CYP2C19 inhib – blockers of cytochrome P450 2C19 activity – biochemical, luminescence, ADME assay, primary screen; inhibition, % at 5 µM; AID 778, 2007; CYP2C19 Supersomes, luciferin-H EGE luminescence, 30 min; 96,000 compounds, 21% hits; P33261;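 active = CYP2C19 inhibition above a set limit at 5 µM in the primary screen, cut at about 50% in these data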;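 also: plate controls were negative control wells for no effect and 2.5 mM tranylcypromine positive control for full effect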
Target sequence (P33261 whole entry, looked up): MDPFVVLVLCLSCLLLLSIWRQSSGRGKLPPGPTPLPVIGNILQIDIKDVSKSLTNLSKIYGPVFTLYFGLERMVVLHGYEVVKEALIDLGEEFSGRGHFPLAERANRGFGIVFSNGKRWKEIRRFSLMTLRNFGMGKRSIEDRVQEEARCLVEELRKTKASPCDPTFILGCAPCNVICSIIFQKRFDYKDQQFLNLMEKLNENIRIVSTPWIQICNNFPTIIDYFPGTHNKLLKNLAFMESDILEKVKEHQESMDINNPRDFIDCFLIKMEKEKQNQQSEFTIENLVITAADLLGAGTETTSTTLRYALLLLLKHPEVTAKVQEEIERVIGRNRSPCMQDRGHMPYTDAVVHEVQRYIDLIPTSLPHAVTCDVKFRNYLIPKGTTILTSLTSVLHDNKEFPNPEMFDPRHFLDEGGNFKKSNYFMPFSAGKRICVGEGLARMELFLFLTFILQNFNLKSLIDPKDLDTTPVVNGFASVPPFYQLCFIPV
PostGolgi ctrl – growth inhibition of yeast control strain, primary screen, counter-screen for post-Golgi transport modulator project; efflux-deficient yeast background strain, growth absorbance A615, 16 h; 98,000 compounds, 5% hits; inhibition, % at 10 µM
CYP2C19 act – human CYP2C19 activators, primary screen, biochemical, luminescence; Cytochrome P450 2C19 (Homo sapiens), P33261; recombinant CYP2C19, luciferin-H EGE luminescence; active compounds read high; 0 = fully inhibited enzyme, 1 = untreated enzyme; activation factor at 5 µM; 96,000 tested, under 10 active;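 active = activation factor of at least 2 at 5 µM in the primary screen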;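 also: 0 = wells with 2.5 mM tranylcypromine and 1 = vehicle-only wells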
CYP2C9 activ – human CYP2C9 activators, primary screen, biochemical, luminescence. activation factor at 5 µM. AID 1024, 2008. 96,000 compounds, 1.4% hits. recombinant CYP2C9, luciferin-H conversion; active compounds read high; factor 1 = untreated enzyme, 0 = blocked. Cytochrome P450 2C9 (Homo sapiens), P11712;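 active = activation factor of 2 or more for CYP2C9 at a 5 µM dose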;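 also: 0 = sulfaphenazole-blocked wells and 1 = vehicle-only wells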
* hit, by the source's call; . = no result given. Rule as the data show it, unless noted: active = inhibition above about 30%; inactive = the rest.

SMILES | CYP2C9 inhib | PostGolgi yeast | CYP2C19 inhib | PostGolgi ctrl | CYP2C19 act | CYP2C9 activ
CCOC(=O)CCn1nc(-c2ccccc2)cc1N | 10 | 4 | 66* | 9 | 0.3 | 0.9
COc1ccc(OC)c(N(CC(N)=O)S(=O)(=O)c2ccc(OC)c(OC)c2)c1 | 45 | 23 | 78* | 7 | 0.2 | 0.6
CN(CC(=O)Nc1ccccc1C(=O)N1CCCC1)S(=O)(=O)c1ccc(Cl)cc1 | 45 | 7 | 18 | 0 | 0.8 | 0.6
COc1ccc(C)cc1S(=O)(=O)N1CCCCC1 | . | 2 | . | 17 | . | .
C/C(NC(=O)c1cccs1)=C1\C(=O)C[C@@H]2[C@H]1C2(C)C | 17 | 2 | 39 | 17 | 0.6 | 0.8
O=C(C1CC1)N1CCC(c2nc(-c3ccc(S(=O)(=O)N4CCCC4)cc3)no2)CC1 | 37 | 11 | 20 | 3 | 0.8 | 0.6
CCn1c(SCC(=O)N2CCCc3ccccc32)nnc1-c1c[nH]c2ccccc12 | -12 | 0 | 76* | -6 | 0.2 | 1.1
COc1ccc(Br)cc1CNC(=O)C1CCCN(c2nc3ccccc3o2)C1 (centres undefined) | 36 | 1 | 8 | 15 | 0.9 | 0.6
CCSCCOC(=O)C1=C(C)N(C)C(=O)NC1c1cc(OC)ccc1OC (centres undefined) | 79* | -2 | 93* | 15 | 0.1 | 0.2
Cc1nc2c3ccccc3nc(SCC(=O)N3CC(C)CC(C)C3)n2n1 (centres undefined) | 23 | 0 | 54* | 32* | 0.5 | 0.8
CCOC(=O)CN1NC2(CCCCC2)NC1=S | 18 | 13 | 18 | 1 | 0.8 | 0.8
CN(c1ccccc1)S(=O)(=O)c1ccc(NC(=S)NC(=O)c2ccccc2)cc1 | 70* | 1 | 29 | -2 | 0.7 | 0.3
COc1cc(NC(=O)CSc2nnc(-c3ccncc3)n2C2CCCCC2)ccc1NC(=O)c1ccco1 | 72* | -5 | 62* | 7 | 0.4 | 0.3
Cc1ccc2[nH]c(=O)c(CN(CCCN3CCOCC3)Cc3nnnn3C3CCCC3)cc2c1 | 5 | -2 | 36 | -3 | 0.6 | 0.9
CCOC(=O)c1nn(-c2cc(C(=O)OC)cc(C(=O)OC)c2)cc1O | -24 | -2 | 34 | 17 | 0.7 | 1.2
CC1(C)CC(=O)C2=C(C1)OC1=C(C(=O)CC(C)(C)C1)C2c1ccccc1 | -2 | 16 | 3 | 19 | 1 | 1
CN1CCN(c2nc(-c3ccccc3)cc(C(F)(F)F)n2)CC1 | -10 | -4 | 50* | 29 | 0.5 | 1.1
O=C(CSc1nc2ccccc2c(=O)n1Cc1ccc(C(=O)NC2CC2)cc1)NCc1ccco1 | 53* | -2 | 35 | 5 | 0.7 | 0.5
COc1ccc(S(=O)(=O)N2CCCCCC2)cc1C(=O)OCC(=O)NCC(C)C | 41 | -2 | 35 | 6 | 0.7 | 0.6
Clc1ccc(OCc2nc(-c3ccncc3)no2)c(Br)c1 | 95* | 46* | 94* | 79* | 0.1 | 0.1
O=C(Nc1ncc(Br)s1)C(Cc1ccccc1)n1cccc1 (centres undefined) | 97* | 87* | 88* | 89* | 0.1 | 0
CC(=O)c1ccc(OC(=O)N(c2ccccc2)c2ccccc2)cc1 | 70* | 6 | 56* | 16 | 0.4 | 0.3
O=C(NNS(=O)(=O)c1ccc(Cl)cc1)c1cnn(-c2ccccc2)c1-n1cccc1 | 64* | -2 | 23 | 26 | 0.8 | 0.4
CCOc1ccc(-c2nc(N)ncc2-c2ccccc2)c(O)c1 | 27 | -3 | 12 | 50* | 0.9 | 0.7
Cc1ccc(OCC(=O)N/N=C/c2ccc([N+](=O)[O-])o2)cc1 | -13 | 5 | -3 | 21 | 1 | 1.1
SMILES | CYP2C9 inhib | PostGolgi yeast | CYP2C19 inhib | PostGolgi ctrl | CYP2C19 act | CYP2C9 activ
CCOC(=O)Nc1nnc(CCc2ccccc2)s1 | 62* | 4 | 44 | 7 | 0.6 | 0.4
Cn1c(SCC(=O)NCc2ccccc2)nnc1-c1ccc(NC(=O)CCc2ccccc2)cc1 | -9 | 2 | -4 | 21 | 1 | 1.1
COc1ccc(C(=O)Nn2c(SCC(=O)c3ccc(Cl)cc3)nc3ccccc3c2=O)cc1 | 82* | 13 | 25 | 5 | 0.8 | 0.2
O=C(CSc1nnnn1-c1ccccc1)Nc1ncc2c(n1)CC(c1ccco1)CC2=O (centres undefined) | . | -8 | . | -5 | . | .
COc1cc(Cl)c(C)cc1NC(=O)COC(=O)c1cnc(C)cn1 | 19 | 4 | 57* | 6 | 0.4 | 0.8
C=CCN(CC=C)C(=O)C1CC(=O)N(c2ccc(Br)cc2)C1 (centres undefined) | 24 | -5 | 63* | -14 | 0.4 | 0.8
CC1(C)CC(=O)C(C(=O)/C=C/NCCc2ccccc2)C(=O)C1 | 74* | -2 | 3 | -1 | 1 | 0.3
Cc1ccc2nsnc2c1S(=O)(=O)N1CCN(Cc2ccc3c(c2)OCO3)CC1 | 73* | 2 | 97* | -7 | 0 | 0.3
CSc1nc(-c2ccco2)cc(-c2ccccc2)c1C#N | 66* | -4 | 25 | 2 | 0.8 | 0.3
CCOC(=O)COc1c(OC)cc(Cl)cc1C1Nc2ccccc2C(=O)N1c1ccc(F)cc1 (centres undefined) | 90* | -12 | 67* | 21 | 0.3 | 0.1
CCOC12NC(=O)CC(=O)N1C(c1ccccc1)=CS2 (centres undefined) | 20 | 4 | 26 | -1 | 0.7 | 0.8
COc1cc(NS(=O)(=O)c2ccc(NC(C)=O)cc2)nc(OC)n1 | 15 | 4 | -13 | 21 | 1.1 | 0.8
O=C(Nc1ccc2c(c1)OCCO2)C1CCN(S(=O)(=O)c2cccs2)CC1 | 58* | -4 | 67* | 12 | 0.3 | 0.4
CC1CCC(NC(=O)c2cnccn2)CC1 (centres undefined) | 35 | 5 | 23 | 16 | 0.8 | 0.7
Cc1nc(SCC(=O)N2CCC(C(N)=O)CC2)n[nH]1 | -1 | -10 | 13 | 0 | 0.9 | 1
O=S(=O)(Nc1ccc(N2CCCCC2)cc1)c1cccs1 | 100* | -4 | 98* | 6 | 0 | 0
Cc1[nH]c2ccc(OC(=O)N3CCOCC3)cc2c1C(=O)OC(C)C | 45 | 4 | 34 | 3 | 0.7 | 0.6
O=C(Cn1c(NCCCO)nc2ccccc21)c1ccc(Br)cc1 | 58* | -11 | 74* | 0 | 0.3 | 0.4
CC1CCCCN1C(=O)CSc1nc(N)cc(=O)[nH]1 (centres undefined) | 36 | 3 | -3 | 30* | 1 | 0.6
O=C(COc1cc(Cl)c(Cl)cc1Cl)NCCN1CCOCC1 | 6 | -6 | 65* | 4 | 0.4 | 0.9
CC(=O)c1ccc(N2CCN(C(=O)CCCn3c(=S)[nH]c4cc5c(cc4c3=O)OCO5)CC2)cc1 | 48 | -4 | 5 | 5 | 0.9 | 0.5

High-throughput results deposited in PubChem BioAssay by several laboratories.
